From PubChem BioAssay
The list is not random: actives were taken first. Their share in the collection is about 4.7%.
D1 potentiator = enhances dopamine response at the human D1 receptor. HEK293 TREx D1 cells, calcium flux, dopamine EC20 potentiation. potentiation, % at 10 µM. 0.036% of 360,000 active. AID 504651; in the data active means potentiation above about 30%; further: 0% is about no effect
D1 ag = agonists of human D1 dopamine receptor. P21728. activation, % at 2 µM. 1% of 360,000 active. HEK293 T-REx D1 cells, calcium flux, agonist mode. AID 504660; further: 0% is about no effect
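Inducible HEK293 T-REx D1 cells, force-coupled to calcium signalling, were plated at 4000 cells/well with tetracycline and held overnight at 30 C. After no-wash calcium dye loading, compound-evoked calcium rise over 180 s flagged agonists.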
TRHR PAM = allosteric enhancers of human TRH receptor; TRHR cells, fluo-8 calcium fluorescence, EC20 TRH enhancement; enhancement, % at 2 µM; 0.66% of 360,000 active; AID 493056; in the data active means enhancement above about 30%; further: 0% is about no effect
Target sequence (P34981 whole entry, looked up): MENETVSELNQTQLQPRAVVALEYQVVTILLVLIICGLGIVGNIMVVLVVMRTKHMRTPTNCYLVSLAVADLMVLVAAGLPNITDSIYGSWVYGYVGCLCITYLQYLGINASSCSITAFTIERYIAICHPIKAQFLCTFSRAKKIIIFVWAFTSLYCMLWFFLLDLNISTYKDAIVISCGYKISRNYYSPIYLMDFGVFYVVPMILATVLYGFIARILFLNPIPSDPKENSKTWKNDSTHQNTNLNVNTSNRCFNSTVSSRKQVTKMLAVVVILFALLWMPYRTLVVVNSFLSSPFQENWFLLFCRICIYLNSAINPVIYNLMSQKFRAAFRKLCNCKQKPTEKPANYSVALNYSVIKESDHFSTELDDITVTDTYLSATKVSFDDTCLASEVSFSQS
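TRHR-expressing cells loaded with fluo-8 calcium dye were read kinetically (ex 480/em 530) during compound addition, then stimulated with an EC20 of TRH (10 nM final). Enhancement of the Gq-mediated intracellular calcium response was scored.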
D1 antagonist = antagonists of human D1 dopamine receptor. HEK293 TREx D1 cells, calcium flux, dopamine EC80; active compounds read low. activity change, negative = inhibition, % at 10 µM. 3.2% of 360,000 active. AID 504652; in the data active means activity change below about -30%; further: on the % scale 0 is the no-effect control and ±100 the full control effect
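Using tetracycline-induced force-coupled D1 Hek293 cells and a calcium dye, signals were followed for 180 s after compound, then for 180 s after EC80 dopamine, to detect inhibitors.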
TRHR ag = activates the human TRH receptor; P34981; TRHR cells, calcium flux fluo-8, FDSS agonist mode; activation, % at 2 µM; 0.18% of 360,000 active; AID 493084; further: 0% is about no effect
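Steps: seed TRHR cells overnight; add fluo-8 no-wash Ca dye, RT 30 min–1.5 h; record 10 s baseline; pin-transfer compounds; monitor fluorescence 1 cycle/s for the agonist window. Calcium increases flag candidate agonists.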
Starred values were filed as active, the others as inactive; . = no result given. Unless noted, no stated cut-off is given here; in the data, active means activation above about 30%; inactive means the rest.

SMILES	D1 potentiator	D1 ag	TRHR PAM	D1 antagonist	TRHR ag
CCOC(=O)c1nnc2c(-c3ccc(F)cc3)c(C)nn2c1N	0	2	-6	-2	-1
CN(c1ccccc1)S(=O)(=O)c1cccc(NC(=O)CCNC(=O)c2ccc(Cl)cc2)c1	-3	4	-2	-19	0
COc1ccc(CCNC(=O)Cn2cnc3sc(C)c(-c4ccc(F)cc4)c3c2=O)cc1OC	-6	34*	-13	.	5
COc1ccc(N2CCN(CC(=O)Nc3c(C)cc(C)cc3C)CC2)cc1	-3	0	1	-9	-1
Cc1c(CCO)c(=O)n(C)n1C(=O)c1ccc(F)cc1	-7	5	-1	12	0
C=CCOc1ccccc1CN1CCC(Oc2ccc(C(=O)N3CCCC3)cc2)CC1	-5	5	-1	-12	0
COc1ccccc1CNC(=O)C1CCN(S(=O)(=O)c2ccc3[nH]c(=O)ccc3c2)CC1	-6	2	0	1	0
CC(C)CCn1c(N2CCCC2)nc2c1c(=O)[nH]c(=O)n2C	-5	4	-8	-38*	-1
O=C(NCCc1ccccc1)c1ccc(CSc2nc3ccncc3n2Cc2ccccc2)cc1	-5	4	18	-31*	0
CCc1ccc2oc(-c3cccc(NC(=O)c4ccc(N5CCC(C)CC5)c([N+](=O)[O-])c4)c3)nc2c1	-1	-1	1	-4	0
CCOc1ccc(C2NC(=O)Cc3cc(OC)c(OC)cc32)cc1 (stereo unspecified)	-2	2	4	18	0
CC(=O)Nc1ccc(NC(=O)C(C)OC(=O)c2c(C)nn(-c3ccccc3)c2Cl)cc1 (stereo unspecified)	.	2	-1	-1	0
CC12CCC(=O)N1C(C(=O)Nc1ccccc1F)CS2 (stereo unspecified)	5	-1	0	6	1
COc1ccc(OCCCN2CCc3ccccc3C2)cc1	-10	2	0	-8	0
Cc1ccc(NC(=O)c2c(C)oc3ccc(O)c(CN(C)Cc4ccccc4)c23)c(C)c1	1	-1	7	10	-1
CCOC(=O)CC(=O)CSc1nc2c(sc(=S)n2-c2ccccc2)c(=O)[nH]1	-3	2	-6	-3	0
COc1ccc(C(=O)C(C)[n+]2ccc(C)c3ccccc32)cc1[N+](=O)[O-] (stereo unspecified)	-7	52*	-2	-25	8
O=C1NC(=Nc2ccc(O)cc2)S/C1=C/c1ccco1	-9	0	-3	-37*	1
Cc1cccc(Nc2nnc(-c3ccc(C)c(S(=O)(=O)NCC4CCCO4)c3)c3ccccc23)c1 (stereo unspecified)	-3	-1	-13	-20	0
Cn1cc(/C=N/n2cnc3scc(-c4ccccc4)c3c2=O)c2ccccc21	-6	3	0	-44*	1
Cc1ccc(S(=O)(=O)N(C)C)cc1NC(=O)CSc1nnnn1-c1ccc(O)cc1	-1	3	1	-8	2
COC(=O)c1c(SC)nc2ccccc2c1OCc1cc(C)ccc1C	-2	31*	13	17	-1
Cc1cccc(Cn2c(=O)n(Cc3ccco3)c(=O)c3ccccc32)c1	1	2	-6	-15	0
COc1cc(NC(=O)C/C(C)=N/NC(=O)c2ccccn2)c(OC)cc1Cl	20	1	1	3	0
CCC(C)(C)NC(=O)C(c1ccc(OC)cc1)N(Cc1cccs1)C(=O)CCC(=O)Nc1cc(C)on1 (stereo unspecified)	-9	0	-3	-35*	-1
SMILES	D1 potentiator	D1 ag	TRHR PAM	D1 antagonist	TRHR ag
CCC(NC(=S)NC1CCCCC1)c1ccc(C)cc1 (stereo unspecified)	0	13	-2	-59*	0
Cc1ccc2scc(N3CCN(c4ccc(F)cc4)CC3)c(=O)c2c1	-2	2	39*	5	0
Nc1ccc2nc(-c3ccccc3)[nH]c2c1	0	3	1	-6	0
O=C(Nc1ccccc1)c1cc(S(=O)(=O)NCc2ccncc2)ccc1Cl	-5	4	-2	-32*	0
COC(=O)CNc1c(-c2ccccc2)nc2ccc(Br)cn12	2	0	38*	10	-2
O=C(c1ccc(Cl)cc1)n1nc(-c2ccco2)nc1NCc1cccs1	-1	2	-1	0	0
Cc1cc(NC(=O)CSc2nnc(-c3ccccc3Cl)o2)no1	-8	1	34*	-6	0
N#Cc1ccccc1S(=O)(=O)N1CCN(C(=O)Cc2coc3cc(O)ccc23)CC1	-7	1	-1	-43*	0
CN1C(=O)Cc2cc(S(=O)(=O)CCC(=O)Nc3ccc(Cl)cc3)ccc21	3	2	4	-8	1
Cc1cc(C)n(-c2ccc(C(=O)Nc3cccc([N+](=O)[O-])c3)cc2)n1	-3	13	1	-36*	0
Cc1cc(/C=c2\sc3nc4ccccc4n3c2=O)c(C)n1-c1ccc(C(=O)O)cc1	-1	2	-3	-7	1
CC1N(C(=O)N(C)C)CCN1S(=O)(=O)c1ccccc1 (stereo unspecified)	-2	2	36*	4	-1
O=C(Nc1c(O)c2ccccc2oc1=O)c1ccccc1Cl	9	4	5	7	0
Cc1ccc(Cl)cc1NC(=S)N(CCCN1CCOCC1)Cc1ccco1	-12	3	0	-52*	0
COc1ccc(-c2nc(NC(=O)c3[nH]c(C)c(C(C)=O)c3C)sc2C)cc1	-12	15	1	-91*	0
COc1cccc(-c2ccc(NC(=O)C3CCCN(Cc4cnn(C)c4)C3)cc2)c1 (stereo unspecified)	-6	32*	28	1	6
CCOC(=O)CNC(=O)COc1ccc(Cl)cc1Br	2	0	-1	5	-1
CCn1cc(S(=O)(=O)c2ccc(OC)cc2)c(=O)c2cc(F)c(N3CCC(C)CC3)cc21	-1	2	4	7	0
CC(=O)c1ccc(S(=O)(=O)NCc2cccnc2)cc1	4	2	5	-25	0
N#Cc1c(C(F)(F)F)cc(-c2ccccc2)nc1SCc1nc(N)nc(N2CCOCC2)n1	-3	70*	-4	-17	23
CCOc1ccc(/C=C/C(=O)Nc2ccc(C(N)=O)cc2)cc1OC	-7	5	3	-3	1
C/C=C/c1ccc(OC)c(OC(C)=O)c1	-6	1	-5	-76*	0
COc1ccc(OC)c(NC(=O)Cn2cc(C(=O)c3ccco3)c3ccccc32)c1	2	0	-3	11	0
